Peg3 prom inh: Peg3 promoter-driven luciferase inhibitors, primary screen, cell-based, HeLa, luciferase luminescence. HeLa PEG-Prom luciferase reporter, overnight. inhibition, % at 20 µM. 360,000 tested, 1.7% active;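 active means inhibition of at least 50% at 20 µM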
TWEAK-Fn14 inh: inhibitors of TWEAK-Fn14 signaling, primary screen, luciferase reporter cells, uHTS | inhibition, % at 10 µM | 360,000 tested, 2% active | TWEAK-stimulated Fn14 reporter cells, luciferase luminescence, 8 h; in the data active means inhibition above about 50%
KKLEB tox: cytotoxicity in KKLEB CF airway cells, primary screen, cytotoxicity control for CF NF-kB inhibitor project, cell-based, uHTS, fluorescence assay plates; activity change (cytotoxicity), % at 5 µM; KKLEB CF airway cells viability, ATPlite luminescence, overnight; active compounds read low; cells stimulated with P. aeruginosa culture filtrate; AID 602141, 2011; 360,000 tested, 0.36% active;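 active means corrected activity change at or below -50% at 5 µM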
CF NFkB block: inhibitors of PAF-induced NF-kB signaling, primary screen, cell-based, GFP fluorescence, uHTS. KKLEB NF-kB-GFP reporter, GFP fluorescence overnight. inhibition, % at 5 µM. 360,000 tested, 0.86% active. AID 588850, 2011;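 active means at least 50% inhibition at 5 µM, scaled per plate between neutral and stimulator controls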;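 further: PAF is a Pseudomonas aeruginosa culture filtrate used as stimulus; plate controls were PAF-stimulated DMSO wells for no effect and unstimulated DMSO wells for full effect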
HIF-2a inh: HIF-2a reporter inhibitors, primary screen, luminescence, 786-0 RCC cells | 786-0 RCC cells HIF-2a reporter, luciferase luminescence, overnight | inhibition, % at 18.8 µM | 360,000 tested, 0.72% active | AID 624352, 2012;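 active means inhibition of the luminescence signal of 40% or more relative to plate controls, in a single-dose primary screen at 18.75 µM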
TROY signal inh: inhibitors of TROY-driven NF-kB signaling, primary screen, Q293 LMP1-TROYcd cells, NF-kB luciferase, uHTS. Q293 LMP1-TROYcd NF-kB luciferase reporter, 4 h. 360,000 tested, 0.98% active. inhibition, % at 10 µM;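 active means compounds whose plate-normalised and pattern-corrected inhibition of the luciferase reporter signal at the single screening dose is 50% or more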
The depositor's hits bear a star; / = not tested or not shown. Compounds with a hit are over-represented: about 4% of the library has one in this group of screens.

SMILES | Peg3 prom inh | TWEAK-Fn14 inh | KKLEB tox | CF NFkB block | HIF-2a inh | TROY signal inh
CCCCOC(=O)C1C2C=C[C@]3(CN(C(C)c4ccc(OC)cc4)C(=O)[C@H]13)O2 (some centres undefined) | 14.6 | 88.9* | 0.5 | -18.6 | 7.9 | /
Cc1cccc(OCc2nc(-c3ccccn3)n[nH]2)c1 | -44.5 | -5.5 | 0.7 | -7.4 | -41.6 | 61.1*
N#Cc1cnn(CC2CCCCC2)c1N | 6.3 | 60.6* | 6.9 | 5.5 | 16.7 | /
O=C(Nc1ccccc1C(=O)NCCCN1CCOCC1)c1ccc(F)cc1F | -9.8 | 4.4 | -0.4 | 9.2 | 11.4 | 14.5
COc1cc(C(=O)N/N=C/c2ccc(OC(=O)c3cccc(C)c3)c(OC)c2)ccc1O | -22.8 | -19.8 | -0.6 | -3.3 | 7.8 | 36.5
O=C(Nc1ccc(F)cc1)NC1(C(=O)NCc2ccco2)CCCCC1 | 3.7 | 1.4 | -79.1* | -16.8 | 13.7 | 0.6
Cc1cccc(Nc2nc(N3CCOCC3)nc(N3CCOCC3)n2)c1 | 7.3 | -4.8 | -14.4 | 50.8* | 29.2 | 0.0
CC(C)S(=O)(=O)NC(=O)C1(C)CCN1C(=O)Cc1ccccc1 (centres undefined) | 7.8 | 8.0 | -2.7 | 2.5 | 6.1 | -5.3
C[C@@H]1CN([C@H](C)CO)C(=O)c2cc(NC(=O)Nc3ccc(C(F)(F)F)cc3)ccc2O[C@H]1CN(C)Cc1ccc(Cl)c(Cl)c1 | 46.6 | 52.7* | -0.5 | -0.1 | -14.9 | 22.6
CCc1nc2ccc(C(=O)NCCCn3ccnc3)cn2c1N(C)CCCc1ccccc1 | 11.2 | -10.6 | -4.7 | -0.7 | 8.8 | -0.8
Cc1cccc(C)c1NC(=O)CNC(=O)C(C)N(C)CC(=O)Nc1ccc(F)cc1 (centres undefined) | -2.7 | -2.9 | 0.9 | 5.6 | 1.4 | 0.8
Cc1ccc(S(=O)(=O)C=CS(=O)(=O)c2ccc(C)cc2)cc1 | 95.4* | 4.3 | -37.4 | 96.5* | 52.4* | 3.4
CCCCCCCCCc1nc2sc3c(c2c(=O)n1NC(=O)c1ccccc1[N+](=O)[O-])CC(C)(C)OC3 | 31.3 | 49.1 | -32.9 | 43.5 | -0.7 | 58.2*
CCCCN(CC)Cc1ccc(CNC(=S)Nc2c(C)cc(C)cc2C)o1 | 6.4 | 4.5 | -0.2 | -8.3 | 12.3 | -4.2
O=C(CCl)N=c1sccn1Cc1cccc2ccccc12 | 33.5 | 48.0 | -98.5* | 91.3* | 25.5 | -12.5
CC(=O)Nc1ccc(SCC(=O)c2cc(C)n(-c3ccccc3)c2C)cc1 | 20.4 | 72.7* | -30.6 | -8.1 | 22.3 | 44.2
CCCSc1ncc(Cl)c(C(=O)Nc2ccc(S(=O)(=O)Nc3ncccn3)cc2)n1 | 13.1 | 58.3* | -12.2 | -46.7 | 11.6 | -14.0
Cc1ccc(NC(=O)/C(C#N)=C/c2cc(C)n(-c3ccc(N4CCOCC4)c([N+](=O)[O-])c3)c2C)c(C)c1 | 9.1 | 53.6* | -21.7 | 27.5 | 1.1 | 12.6
O=S(=O)(Nc1ccc(-n2cccc2)cc1)c1ccc(Cl)c(Cl)c1 | 18.7 | -26.5 | 0.2 | -36.0 | 16.8 | 55.5*
CCc1ccc2c(c1)NC(=O)C2(C)Cc1cccc(F)c1 (centres undefined) | 14.9 | 5.6 | -3.6 | 5.2 | 9.2 | 7.8
CCOc1cc(C2c3c(n[nH]c3C)C(=O)N2c2ccc(Br)cc2)ccc1O (centres undefined) | -25.0 | 39.8 | -6.6 | -0.1 | -21.1 | 50.2*
Cc1ccc(CN2C(=O)c3ccccc3C2c2nnnn2C(C)C)cc1 (centres undefined) | / | 9.5 | / | / | -11.5 | -20.0
COc1cc(/C=N/NC(=O)c2nnn(-c3nonc3N)c2C(C)C)ccc1OCc1ccccc1 | -95.7 | 62.5* | 1.4 | -28.8 | -9.7 | 37.3
Cc1ccc2nc(NC(=O)C3CCN(S(=O)(=O)c4cccs4)CC3)sc2c1 | 13.6 | 79.5* | 9.7 | -1.5 | 3.0 | 39.6
C=CCOc1ccc(C2/C(=C(\O)c3ccc4c(c3)OCCO4)C(=O)C(=O)N2CCCN2CCOCC2)cc1 (centres undefined) | -0.1 | 14.4 | -9.2 | 28.8 | -17.4 | -9.8
SMILES | Peg3 prom inh | TWEAK-Fn14 inh | KKLEB tox | CF NFkB block | HIF-2a inh | TROY signal inh
CC(C)N1CCC1(C)C(=O)Nc1nc2ccccc2[nH]1 (centres undefined) | -4.8 | -14.1 | 16.9 | -20.0 | -2.9 | -2.9
CCc1nnc(NC(=O)CSc2ncnc3c2oc2ccccc23)s1 | 44.2 | 1.9 | -11.4 | 16.9 | 13.4 | -5.8
O=C(Nc1nc(-c2ccccc2)cs1)c1ccccc1NS(=O)(=O)c1ccc(F)cc1 | 40.3 | 88.0* | -37.0 | 47.7 | -8.8 | 49.5
Cc1cc(-n2c(C)cc(C(=O)CCl)c2C)no1 | 75.4* | 15.5 | -11.6 | 49.6 | 14.4 | 8.6
C#CCOCCOCCOCCNc1nc(N2CCN(C(=O)CCCCCCCCCCNC(=O)[C@H]([C@@H](C)CC)n3cc(CCCCCN)nn3)CC2)nc(N2CCN(C(=O)CCCCCCCCCCNC(=O)[C@@H]([C@H](C)O)n3cc(C)nn3)CC2)n1 | 98.2* | 49.7 | -28.6 | 27.3 | -0.4 | 67.0*
Cc1cc(C)n(-c2nc(SCC(=O)O)c3c4c(sc3n2)COC(C)(C)C4)n1 | 21.2 | -4.6 | 1.9 | -3.7 | 9.3 | -0.8
CCCCNC(=O)C[C@@H]1C[C@@]2(C(=O)OCC)CCCC=C2N(Cc2ccc3c(c2)OCO3)C1=O | / | 10.5 | / | / | 10.5 | 20.7
Cc1ccc(NC(=O)C2(C)CCN2C(=O)CC(c2ccccc2)c2ccccc2)cc1 (centres undefined) | 9.4 | 4.8 | 1.6 | -0.5 | -2.0 | -1.7
Cc1ccc(S(=O)(=O)C[C@@H]2OC[C@H](C(C)C)N2S(=O)(=O)c2ccc(C)cc2)cc1 | / | / | / | / | -11.4 | /
Cc1sc2ncnc(N3CCN(Cc4ccccc4)CC3)c2c1-c1ccccc1 | 35.0 | -7.1 | -21.5 | 17.9 | 17.8 | 26.9
Nc1ccc2ccccc2c1[N+](=O)[O-] | 18.8 | -0.6 | -13.8 | -6.7 | 1.6 | -1.6
O=C1C(F)=CC(COC(c2ccccc2)(c2ccccc2)c2ccccc2)OC1n1cc(F)c(=O)[nH]c1=O (centres undefined) | 98.1* | 108.6* | -82.3* | 90.5* | 87.3* | 45.7
Cc1cc(Nc2ccccc2)nn1C(=O)c1ccc(Br)cc1 | -94.1 | 52.6* | 7.7 | -3.9 | -10.2 | /
C=CCC[C@H](Cc1ccc(F)cc1)C(=O)OC[C@H](Cc1c[nH]c2ccccc12)NC(=O)[C@@H](CC=C)CC(=O)N(CCO)Cc1ccccc1 | 53.5* | 60.0* | 0.4 | 2.8 | -8.5 | 45.0
CC(C)Oc1ccccc1/C=N/n1nnnc1N | -8.4 | 12.2 | 8.7 | -24.9 | 13.6 | 5.6

Bioassay records as filed in PubChem BioAssay.
